Experimental data published in PubChem BioAssay AID1159580 (chemical genetic matrix, 2015).
Among all 5,500 compounds or so, about 2,000 (36%) were called active. About 18% were inconclusive and are not listed. Cut-off read from the data, not from the text of the source: active = normalized growth mostly below about 0.91 (no sharp cut-off); inconclusive = no clear call, values can overlap the other calls; inactive = mostly above about 0.92. Some of the results follow.

Assay: chemical genetic growth profiling, strain panel (AID 1159580);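 note: tested at 20 µM; growth read once vehicle control cultures reached saturation at 30 °C; 1 = growth at the plate median or of vehicle wells; lower values mean less growth of the strain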
Settings: growth OD

Measured: normalized growth

COC(=O)CCCOc1ccc(Cl)cc1Cl
inactive: S. cerevisiae deletion strains, locus YJR043C, strain POL32, active compounds read low 0.979 | S. cerevisiae deletion strains, locus YJR075W, strain HOC1, active compounds read low 0.995 | S. cerevisiae deletion strains, locus YKL009W, strain mrt4, active compounds read low 1.01 | S. cerevisiae deletion strains, locus YKL068W, active compounds read low 0.98 | S. cerevisiae deletion strains, locus YKL085W, strain MDH1 (second series), active compounds read low 0.982 | S. cerevisiae deletion strains, locus YKL085W, strain MDH1, active compounds read low 0.982 | S. cerevisiae deletion strains, locus YKL160W, strain elf1, active compounds read low 0.964 | S. cerevisiae deletion strains, locus YKL190W, strain CNB1, active compounds read low 0.99 | S. cerevisiae deletion strains, locus YKR001C, strain vps1, active compounds read low 0.987 | S. cerevisiae deletion strains, locus YKR026C, strain gcn3, active compounds read low 0.946 | S. cerevisiae deletion strains, locus YKR091W, strain srl3, active compounds read low 0.96 | S. cerevisiae deletion strains, locus YLL001W, strain dnm1, active compounds read low 0.957 | S. cerevisiae deletion strains, locus YLL026W, active compounds read low 0.957 | S. cerevisiae deletion strains, locus YLL041C, strain sdh2, active compounds read low 0.957 | S. cerevisiae deletion strains, locus YLR027C, strain aat2, active compounds read low 0.952 | S. cerevisiae deletion strains, locus YLR039C, strain RIC1, active compounds read low 0.982 | S. cerevisiae deletion strains, locus YLR058C, strain SHM2, active compounds read low 1 | S. cerevisiae deletion strains, locus YLR102C, strain apc9, active compounds read low 0.997 | S. cerevisiae deletion strains, locus YLR221C, strain rsa3, active compounds read low 0.967 | S. cerevisiae deletion strains, locus YLR258W, strain gsy2, active compounds read low 0.951 | S. cerevisiae deletion strains, locus YLR262C, strain YPT6 (second series), active compounds read low 0.92 | S. cerevisiae deletion strains, locus YLR262C, strain YPT6, active compounds read low 0.925 | S. cerevisiae deletion strains, locus YLR268W, strain sec22, active compounds read low 1.01 | S. cerevisiae deletion strains, locus YLR320W, strain mms22, active compounds read low 0.924 | S. cerevisiae deletion strains, locus YLR330W, strain CHS5, active compounds read low 0.991 | S. cerevisiae deletion strains, locus YLR342W, strain FKS1 (second series), active compounds read low 1 | S. cerevisiae deletion strains, locus YLR342W, strain FKS1, active compounds read low 0.948 | S. cerevisiae deletion strains, locus YLR357W, strain rsc2, active compounds read low 0.97 | S. cerevisiae deletion strains, locus YLR370C, strain arc18, active compounds read low 0.963 | S. cerevisiae deletion strains, locus YLR371W, strain rom2, active compounds read low 0.999 | S. cerevisiae deletion strains, locus YLR384C, strain iki3, active compounds read low 0.957 | S. cerevisiae deletion strains, locus YLR418C, strain cdc73, active compounds read low 1.02 | S. cerevisiae deletion strains, locus YML016C, strain PPZ1, active compounds read low 0.988 | S. cerevisiae deletion strains, locus YML032C, strain rad52, active compounds read low 1.01 | S. cerevisiae deletion strains, locus YML120C, strain ndi1, active compounds read low 0.967 | S. cerevisiae deletion strains, locus YML124C, strain tub3, active compounds read low 0.995 | S. cerevisiae deletion strains, locus YMR058W, strain fet3, active compounds read low 0.966 | S. cerevisiae deletion strains, locus YMR078C, strain ctf18, active compounds read low 1 | S. cerevisiae deletion strains, locus YMR125W, strain sto1, active compounds read low 0.954 | S. cerevisiae deletion strains, locus YMR129W, active compounds read low 0.95 | S. cerevisiae deletion strains, locus YMR205C, strain PFK2, active compounds read low 0.948 | S. cerevisiae deletion strains, locus YMR223W, strain ubp8, active compounds read low 1.01 | S. cerevisiae deletion strains, locus YMR231W, strain pep5, active compounds read low 0.949 | S. cerevisiae deletion strains, locus YMR263W, strain SAP30, active compounds read low 0.999 | S. cerevisiae deletion strains, locus YMR307W, strain GAS1, active compounds read low 0.98 | S. cerevisiae deletion strains, locus YNL067W, strain RPL9B, active compounds read low 0.995 | S. cerevisiae deletion strains, locus YNL071W, strain lat1, active compounds read low 0.967 | S. cerevisiae deletion strains, locus YNL128W, strain TEP1, active compounds read low 1 | S. cerevisiae deletion strains, locus YNL153C, strain GIM3, active compounds read low 0.999 | S. cerevisiae deletion strains, locus YNL209W, strain ssb2, active compounds read low 0.962 | S. cerevisiae deletion strains, locus YNL233W, strain BNI4, active compounds read low 1 | S. cerevisiae deletion strains, locus YNL248C, strain rpa49, active compounds read low 0.964 | S. cerevisiae deletion strains, locus YNL250W, strain rad50, active compounds read low 0.978 | S. cerevisiae deletion strains, locus YNL271C, strain bni1, active compounds read low 0.976 | S. cerevisiae deletion strains, locus YNL298W, strain CLA4, active compounds read low 0.985 | S. cerevisiae deletion strains, locus YNL307C, strain MCK1, active compounds read low 0.968 | S. cerevisiae deletion strains, locus YNL322C, strain KRE1 (second series), active compounds read low 0.957 | S. cerevisiae deletion strains, locus YNL322C, strain KRE1, active compounds read low 0.994 | S. cerevisiae deletion strains, locus YNR049C, strain mso1, active compounds read low 0.95 | S. cerevisiae deletion strains, locus YNR052C, strain pop2, active compounds read low 1.01 | S. cerevisiae deletion strains, locus YOL006C, strain TOP1, active compounds read low 0.971 | S. cerevisiae deletion strains, locus YOL012C, strain htz1 1.55 | S. cerevisiae deletion strains, locus YOL147C, strain pex11, active compounds read low 0.99 | S. cerevisiae deletion strains, locus YOR001W, strain rrp6, active compounds read low 0.983 | S. cerevisiae deletion strains, locus YOR061W, strain CKA2, active compounds read low 0.989 | S. cerevisiae deletion strains, locus YOR069W, strain VPS5, active compounds read low 1 | S. cerevisiae deletion strains, locus YOR070C, strain gyp1, active compounds read low 0.956 | S. cerevisiae deletion strains, locus YOR080W, strain dia2, active compounds read low 0.946 | S. cerevisiae deletion strains, locus YOR083W, strain WHI5, active compounds read low 0.957 | S. cerevisiae deletion strains, locus YOR106W, strain vam3, active compounds read low 0.991 | S. cerevisiae deletion strains, locus YOR136W, strain idh2, active compounds read low 1 | S. cerevisiae deletion strains, locus YOR144C, strain elg1, active compounds read low 0.998 | S. cerevisiae deletion strains, locus YOR184W, strain ser1, active compounds read low 0.993 | S. cerevisiae deletion strains, locus YOR265W, strain rbl2, active compounds read low 0.956 | S. cerevisiae deletion strains, locus YOR270C, strain vph1, active compounds read low 0.963 | S. cerevisiae deletion strains, locus YOR290C, strain snf2, active compounds read low 0.974 | S. cerevisiae deletion strains, locus YOR316C, strain cot1, active compounds read low 1 | S. cerevisiae deletion strains, locus YPL051W, strain arl3, active compounds read low 0.972 | S. cerevisiae deletion strains, locus YPL055C, strain LGE1, active compounds read low 0.978 | S. cerevisiae deletion strains, locus YPL078C, strain atp4, active compounds read low 0.948 | S. cerevisiae deletion strains, locus YPL106C, strain sse1, active compounds read low 0.964 | S. cerevisiae deletion strains, locus YPL240C, strain hsp82, active compounds read low 0.948 | S. cerevisiae deletion strains, locus YPL241C, strain CIN2, active compounds read low 0.993 | S. cerevisiae deletion strains, locus YPR119W, strain clb2, active compounds read low 0.995 | S. cerevisiae deletion strains, locus YPR141C, strain kar3, active compounds read low 0.981 | S. cerevisiae deletion strains, locus YPR163C, strain tif3, active compounds read low 1 | S. cerevisiae deletion strains, locus YPR167C, strain met16, active compounds read low 0.999 | S. cerevisiae deletion strains, strain wtn01, active compounds read low 0.995 | S. cerevisiae strains, strain wild type, active compounds read low 0.975
